Laboratory results from PubChem BioAssay AID1159567 (Broad Institute, 2015).
About 1,200 (92%) of roughly 1,300 compounds were called active. So high a share suggests a set chosen from earlier hits. Some of the results follow. Potency and affinity values are given separately. Results filed as inconclusive are left out. How the calls were made is not given here.

Assay: P. falciparum Dd2 growth inhibitors, dose response, SYBR Green, cherry-picked samples (AID 1159567)
Conditions: Plasmodium falciparum Dd2 growth, SYBR Green fluorescence; series mostly up to 19.5 µM; activity change, negative = inhibition: at the top concentration

Activity change, negative = inhibition, inactive:
O=C(O)C[C@@H]1C[C@@H]2c3cc(NS(=O)(=O)c4ccccc4)ccc3O[C@@H]2[C@H](CO)O1 -11.2%, C[C@@H]1CN([C@@H](C)CO)C(=O)c2cc(NC(=O)C3CC3)ccc2O[C@H]1CN(C)CC1CCCCC1 -17.9%, CCC(=O)N[C@H]1C=C[C@H](CC(=O)NCC2CCCCC2)O[C@@H]1CO -5.23%, C[C@H]1CN([C@@H](C)CO)C(=O)CCCn2nncc2CO[C@H]1CN(C)C(=O)Nc1ccc(N2CCCCC2)cc1 -18.3%, C[C@H]1CN([C@@H](C)CO)C(=O)CCCn2cc(nn2)CO[C@@H]1CN(C)C(=O)Nc1ccc(N2CCCCC2)cc1 -18.6%, COc1cccc(CNC(=O)[C@H]2[C@H](CO)[C@H]3Cn4c(cccc4=O)[C@@H]2N3C(=O)C2CCCC2)c1 -12.2%, O=C(c1cccnc1)N1CC2(C1)[C@@H](c1ccccc1)[C@@H](CO)N2C(=O)CC1CC1 -16.6% [at 21 µM], COc1ccc(CNC(=O)C[C@H]2C=C[C@@H](NS(=O)(=O)c3cccc(OC)c3)[C@@H](CO)O2)cc1 -19.1% [at 21 µM], C[C@H](O)C#Cc1cnc2c(c1)C(=O)N([C@@H](C)CO)C[C@@H](C)[C@@H](CN(C)C(=O)Cc1ccncc1)O2 -11.8%, O=C(Nc1ccccc1F)N1C[C@@H]2[C@H](c3ccccc31)[C@H](CO)N2C(=O)C1CCOCC1 -23.9%, O=C(Nc1ccc(F)cc1)N1C[C@H]2[C@@H](c3ccccc31)[C@@H](CO)N2Cc1cocn1 -26%, CN(C)CC#Cc1ccc([C@@H]2[C@H](CO)N3C(=O)CN(C(=O)Cc4cccnc4)C[C@@H]23)cc1 -3.25%, COc1ccc(CN(C)C[C@@H]2OCc3cn(nn3)CCCC(=O)N([C@H](C)CO)C[C@H]2C)cc1 -7.11%, C[C@@H]1CN([C@@H](C)CO)C(=O)c2c(c3ccccc3n2C)-c2ccccc2CO[C@H]1CN(C)Cc1ccc(Cl)c(Cl)c1 -15.5% [at 21 µM], O=C1CN(Cc2ccc(F)cc2)C[C@@H]2[C@@H](c3ccc(Br)cc3)[C@H](CO)N12 -20.1% [at 21 µM], Cc1noc(C)c1NC(=O)Nc1ccc2c(c1)C(=O)N([C@H](C)CO)C[C@@H](C)[C@@H](CN(C)S(C)(=O)=O)O2 -10.7%, COc1ccc2c3c([nH]c2c1)[C@@H](CO)N(C(C)=O)CC31CN(C(=O)CN2CCOCC2)C1 -8.81%, COCC(=O)N1CC2(C1)CN(C(=O)CN1CCOCC1)[C@@H](CO)c1c2c2ccc(OC)cc2n1C -8.46%, COCC(=O)Nc1ccc2c(c1)OC[C@@H](C)N(C(=O)NC(C)C)C[C@@H](C)[C@@H](OC)CN(C)C2=O -13.3%, CCCNC(=O)Nc1ccc2c(c1)C(=O)N(C)C[C@H](OC)[C@@H](C)CN(C(=O)C1CCOCC1)[C@@H](C)CO2 -5.93%, COc1ccccc1S(=O)(=O)N(C)C[C@H]1OCc2cn(nn2)CCCC(=O)N([C@@H](C)CO)C[C@@H]1C -3.07%, CO[C@H]1CN(C)C(=O)c2ccc(NC(=O)CC(F)(F)F)cc2OC[C@@H](C)N(CC2CC2)C[C@H]1C -17.4% [at 21 µM], COc1ccc2c3c(n(C)c2c1)[C@H](CO)N(Cc1cccnc1)CC31CN(C(=O)NC(C)C)C1 -10.2%, N#C[C@@H]1[C@H](c2ccccc2-c2ccccc2F)[C@H](CO)N1C(=O)C1CCOCC1 -20.2%, N#C[C@H]1[C@@H](c2ccccc2-c2ccccc2F)[C@@H](CO)N1C(=O)C1CCOCC1 -3.56%, N#C[C@@H]1[C@@H](c2ccccc2-c2ccccc2F)[C@H](CO)N1C(=O)C1CC1 -22.6%, C[C@@H]1CN([C@H](C)CO)C(=O)c2cc(NC(=O)CCC(F)(F)F)ccc2O[C@H]1CN(C)C(=O)NC1CCCCC1 -20%, C[C@H](CO)N1C[C@H](C)[C@@H](CN(C)C(=O)CCCN(C)C)OCc2cnnn2CCCC1=O -3.7% [at 21 µM], O=C(C[C@@H]1C=C[C@@H](NC(=O)C2CCC2)[C@H](CO)O1)NC1CCC1 -9.66%, CN1C(=O)c2cc(NC(=O)c3ccc4c(c3)OCO4)ccc2OC[C@@H]2O[C@@H](CC(=O)O)CC[C@@H]21 -0.896%, CO[C@@H]1CN(C)C(=O)c2cc(NC(C)=O)ccc2OC[C@@H](C)N(C(=O)Cc2cccnc2)C[C@H]1C 22.8%, COCC#Cc1ccc([C@H]2[C@H](CO)N3C(=O)CN(C(=O)CN4CCOCC4)C[C@@H]23)cc1 -30.4%, CN(C)CC(=O)Nc1ccc2c(c1)[C@@H]1C[C@H](CC(=O)N3CCOCC3)O[C@@H](CO)[C@@H]1O2 -1.66%, C[C@H]1CN([C@@H](C)CO)C(=O)Cc2cc(NC(=O)CCC(F)(F)F)ccc2O[C@H]1CN(C)S(C)(=O)=O 12.8% [at 21 µM], CN(C)C(=O)c1cccc(-c2ccccc2[C@@H]2[C@@H](C#N)N(C(=O)C3CC3)[C@H]2CO)c1 -19.9%, COCC(=O)N1[C@H](C#N)[C@@H](c2ccccc2-c2ccccc2)[C@H]1CO -11.9%, COCC(=O)N1[C@@H](C#N)[C@H](c2ccccc2-c2ccccc2)[C@@H]1CO -22.4% [at 21 µM], CO[C@H]1CN(C)C(=O)c2ccc(NS(=O)(=O)CC(F)(F)F)cc2OC[C@H](C)N(C)C[C@@H]1C 1.24% [at 21 µM], CO[C@H]1CN(C)C(=O)c2cc(NS(=O)(=O)c3ccccc3C)ccc2OC[C@H](C)N(C)C[C@H]1C -44.6%, O=C(C[C@H]1C=C[C@H](NC(=O)Cc2ccccn2)[C@H](CO)O1)NCCc1ccccc1 -6.06%, CCC(=O)N1[C@H](CO)[C@H](c2ccccc2)[C@@H]1CN(CC)C(=O)c1cccc(F)c1 -8.04%, CCCNC(=O)Nc1ccc2c(c1)C(=O)N(C)C[C@@H](OC)[C@H](C)CN(C(=O)C1CCOCC1)[C@@H](C)CO2 -4.92%, CCCNC(=O)Nc1ccc2c(c1)C(=O)N(C)C[C@H](OC)[C@@H](C)CN(C(=O)C1CCOCC1)[C@H](C)CO2 23.2%, COCC(=O)N1[C@H](C#N)[C@@H](c2ccccc2C2=CCCC2)[C@@H]1CO -0.072%, CO[C@H]1CN(C)C(=O)c2cc(NC(C)=O)ccc2OC[C@H](C)N(Cc2ccncc2)C[C@H]1C -11.2%, CO[C@H]1CN(C)C(=O)c2cc(NC(C)=O)ccc2OC[C@H](C)N(Cc2ccncc2)C[C@@H]1C -6.15%
